Source: PubChem BioAssay (EPA / NIEHS)
Calls of active or inactive are those of the source. Rule for the calls: active = hit-call score of the fitted dose curve at least 0.9, where 1 is the maximum; inactive = score below 0.9.

Legend:
[1] = ATG_E_Box_CIS: Attagene CIS-FACTORIAL HepG2 Assay for human Enhancer Box (E-box) (AID 2282936); conditions: HepG2 E-box cis-reporter transcription, actives raise or lower the signal
How it was run: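 Cells: HepG2 (human liver), transient MRTU transfection. Exposure 24 h. RNA → oligo(dT) RT → PCR → 6-FAM label → HpaI → CE. Activity fitted both directions relative to DMSO.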

[2] = ATG_EGR_CIS: Attagene CIS-FACTORIAL HepG2 Assay for human Early Growth Response 1 (EGR1) (AID 2282938); conditions: HepG2 Attagene CIS-FACTORIAL EGR reporter mRNA; actives raise or lower the signal
How it was run: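 Read-out: fluorescent reporter-mRNA fragments resolved by capillary electrophoresis after RT-PCR, 24 h post-dose in transiently transfected HepG2. Endogenous transcription-factor activity reported via cis-element-regulated reporter units; gain or loss fitted relative to DMSO.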

[3] = ATG_M_19_CIS: Attagene CIS-FACTORIAL HepG2 Assay for M19 Transcription Factor (Internal Marker) (AID 2282939); conditions: HepG2 Attagene CIS-FACTORIAL M19 internal marker reporter; actives raise or lower the signal
How it was run: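 Readout: fluorescent reporter-transcript fragments by capillary electrophoresis after RT-PCR. Human HepG2 liver cells carried transfected MRTU constructs reporting endogenous transcription-factor activity; exposure 24 h. Gain or loss of signal fitted relative to DMSO.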

[4] = ATG_Ets_CIS: Attagene CIS-FACTORIAL HepG2 Assay for human Erythroblast Transformation Specific (ETS) (AID 2282941); conditions: HepG2 ETS cis-reporter transcription, actives raise or lower the signal
How it was run: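 Human HepG2 hepatoma cells were transiently transfected with promoter-driven reporter constructs and treated for 24 hours. Reporter transcripts were quantified by RT-PCR with fluorescent primer extension; bidirectional curve fitting used DMSO as reference.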

[5] = target: Hepatocyte nuclear factor 3-beta (Homo sapiens) (UniProt Q9Y261); test: ATG_FoxA2_CIS: Attagene CIS-FACTORIAL HepG2 Assay for human Forkhead box A2 (FOXA2) (AID 2282942); conditions: HepG2 cis-reporter transcription factor activity, 24 h; actives raise or lower the signal
How it was run: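 Readout: fluorescent reporter transcripts resolved by capillary electrophoresis after RT-PCR. Transiently transfected HepG2, 24 h compound exposure, endogenous TF activity at cis promoter elements. Gain or loss of signal fitted relative to DMSO.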

[6] = ATG_FoxO_CIS: Attagene CIS-FACTORIAL HepG2 Assay for human Forkhead box O (FoxO) (AID 2282943); conditions: HepG2 Attagene cis-reporter, FoxO element, mRNA; actives raise or lower the signal
How it was run: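 Human hepatoma HepG2 cells carry transiently introduced reporter transcription units controlled by cis promoter elements. Chemical treatment lasted 24 h, and mRNA signal was compared with DMSO.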

[7] = ATG_GATA_CIS: Attagene CIS-FACTORIAL HepG2 Assay for human GATA Binding Protein (AID 2282944); conditions: HepG2 GATA cis-element reporter, Attagene multiplex mRNA; actives raise or lower the signal
How it was run: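 Read-out: fluorescent reporter mRNA fragments resolved by capillary electrophoresis after RT-PCR. Human liver HepG2 cells carried transiently transfected cis-regulated reporter constructs; chemicals incubated 24 h; gain or loss of signal fitted relative to DMSO.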

[8] = ATG_GLI_CIS: Attagene CIS-FACTORIAL HepG2 Assay for human Zinc Finger Protein GLI1 (AID 2282945); conditions: HepG2, Attagene cis-factorial reporter mRNA, GLI element; actives raise or lower the signal
How it was run: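 Bidirectional curve fits relative to DMSO, using reporter mRNA levels from RT-PCR plus capillary electrophoresis. Cells were HepG2 transiently carrying cis-regulated reporter constructs, harvested 24 h after dosing.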

[9] = target: Bile acid receptor (Homo sapiens) (UniProt Q96RI1); test: ATG_IR1_CIS: Attagene CIS-FACTORIAL HepG2 Assay for human Nuclear Receptor Subfamily 1 Group H Member 4 (NR1H4), IR1 submotif (AID 2282946); conditions: IR1 reporter transcription, actives raise or lower the signal
How it was run: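 Cells (human HepG2) carry transiently transfected cis-promoter reporter transcription units. Compounds are incubated 24 h, total RNA is reverse-transcribed and amplified, and labelled fragments are resolved by capillary electrophoresis. Curves use DMSO as baseline.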

[10] = ATG_GRE_CIS: Attagene CIS-FACTORIAL HepG2 Assay for human Glucocorticoid Response Elements (GRE) (AID 2282947); conditions: HepG2 GRE cis-reporter, Attagene multiplex mRNA; actives raise or lower the signal
How it was run: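 Transient MRTU transfection of human HepG2 liver cells; cis-regulated reporters report endogenous factors. 24 h dosing → RNA isolation → RT-PCR → 6-FAM primer extension → HpaI cut → CE fragment analysis. Bidirectional fit, DMSO negative control.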

[11] = ATG_ISRE_CIS: Attagene CIS-FACTORIAL HepG2 Assay for human Interferon Regulatory Factor 1 (IRF1) binding to an Interferon-Stimulated Response Element (ISRE) (AID 2282948); conditions: HepG2 ISRE cis-reporter (Attagene), mRNA transcription readout; actives raise or lower the signal
How it was run: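 Cell-based cis-reporter assay; HepG2; 24 h exposure; reporter mRNA by RT-PCR plus capillary electrophoresis fluorescence; activity in either direction scored relative to DMSO.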

[12] = ATG_M_32_CIS: Attagene CIS-FACTORIAL HepG2 Assay for M32 Transcription Factor (Internal Marker) (AID 2282949); conditions: HepG2 Attagene cis-factorial M32 reporter, mRNA; actives raise or lower the signal;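 note: background control marker of the multiplexed CIS panel rather than a real target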
How it was run: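 Fluorescent capillary electrophoresis peaks of HpaI-digested, FAM-labelled RT-PCR reporter products give the signal. Source: transiently transfected human liver HepG2 cells, 24 h after chemical dosing; bidirectional fitting against DMSO.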

[13] = ATG_M_06_CIS: Attagene CIS-FACTORIAL HepG2 Assay for M06 Transcription Factor (Internal Marker) (AID 2282950); conditions: HepG2 Attagene CIS-FACTORIAL M06 internal marker reporter; actives raise or lower the signal
How it was run: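 Terse: HepG2, transient MRTU transfection (FuGene 6), 24 h dosing; total RNA, oligo(dT) RT, PCR, FAM label, HpaI cut, capillary electrophoresis; bidirectional fit vs DMSO baseline; background-control endpoint.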

[14] = target: Hypoxia-inducible factor 1-alpha (Homo sapiens) (UniProt Q16665); test: ATG_HIF1a_CIS: Attagene CIS-FACTORIAL HepG2 Assay for human Hypoxia Inducible Factor 1 (HIF1A) (AID 2282951); conditions: HepG2 Attagene cis-factorial HIF1a reporter transcription; actives raise or lower the signal
How it was run: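 RT-PCR/capillary electrophoresis fluorescence readout of reporter transcripts from endogenous-TF-driven cis elements in transfected HepG2 cells, 24 h exposure; activity fitted in both directions against DMSO controls.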

[15] = target: Hepatocyte nuclear factor 6 (Homo sapiens) (UniProt Q9UBC0); test: ATG_HNF6_CIS: Attagene CIS-FACTORIAL HepG2 Assay for human Hepatocyte Nuclear Factor 6 (HNF6) (AID 2282952); conditions: HepG2 Attagene cis-factorial HNF6 reporter transcription; actives raise or lower the signal
How it was run: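 Reporter mRNA induction or loss in HepG2 after 24 h exposure; transient cis-MRTU transfection; fragments quantified by capillary electrophoresis; bidirectional analysis, DMSO as negative control.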

[16] = target: Heat shock factor protein 1 (Homo sapiens) (UniProt Q00613); test: ATG_HSE_CIS: Attagene CIS-FACTORIAL HepG2 Assay for human Heat Shock Transcription Factor 1 (HSE) (AID 2282953); conditions: HepG2 HSE cis-reporter, Attagene RNA transcription; actives raise or lower the signal
How it was run: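 Read-out: fluorescence of reporter-specific RT-PCR fragments separated by capillary electrophoresis. HepG2 carrying transfected cis-element reporter units; 24 h dosing; activity fitted in both directions relative to DMSO baseline.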

[17] = ATG_MRE_CIS: Attagene CIS-FACTORIAL HepG2 Assay for human Metal Responsive Element (MRE) (AID 2282954); conditions: HepG2 MRE cis-reporter transcription, Attagene multiplex; actives raise or lower the signal
How it was run: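 Transient MRTU transfection of HepG2 (FuGene 6); 24 h dosing; total RNA → oligo(dT) RT, PCR, 6-FAM primer extension, HpaI cut, CE. Bidirectional fit vs DMSO.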

[18] = ATG_PBREM_CIS: Attagene CIS-FACTORIAL HepG2 Assay for human Phenobarbital-responsive Enhancer Module (PBREM) (AID 2282955); conditions: HepG2 PBREM cis-reporter, Attagene multiplexed transcription; actives raise or lower the signal
How it was run: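 Reporter mRNA read by RT-PCR, 6-FAM primer extension, HpaI digestion and capillary electrophoresis. Transfected HepG2 cells, 24 h compound exposure. Gain or loss of signal fitted bidirectionally relative to DMSO baseline.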

[19] = ATG_ERE_CIS: Attagene CIS-FACTORIAL HepG2 Assay for Estrogen Response Element (ERE) (AID 2282940); conditions: HepG2 ERE cis-reporter, Attagene RNA transcript; actives raise or lower the signal
How it was run: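 Readout: reporter mRNA induction by RT-PCR, FAM-labelled primer extension, HpaI digestion and capillary electrophoresis, 24 h after dosing transfected HepG2 cells. Endogenous transcription factors act on cis-element-regulated reporters. Gain or loss fitted against DMSO.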

Measured: AC50

Hepatocyte nuclear factor 6 (Homo sapiens), sequence (Q9UBC0 whole entry, looked up, the tested form may be a part): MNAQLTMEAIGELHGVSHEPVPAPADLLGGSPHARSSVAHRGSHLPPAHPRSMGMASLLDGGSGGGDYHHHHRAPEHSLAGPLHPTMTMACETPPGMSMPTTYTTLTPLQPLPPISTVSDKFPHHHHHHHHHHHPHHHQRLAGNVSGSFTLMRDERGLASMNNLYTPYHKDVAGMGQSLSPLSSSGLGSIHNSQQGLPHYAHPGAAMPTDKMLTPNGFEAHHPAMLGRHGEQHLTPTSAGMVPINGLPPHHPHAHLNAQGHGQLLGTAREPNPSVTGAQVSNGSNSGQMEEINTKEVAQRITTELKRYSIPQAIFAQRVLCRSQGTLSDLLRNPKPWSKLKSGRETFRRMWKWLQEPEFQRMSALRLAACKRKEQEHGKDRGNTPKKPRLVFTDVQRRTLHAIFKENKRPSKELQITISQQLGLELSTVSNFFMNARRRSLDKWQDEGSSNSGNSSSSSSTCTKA
Hepatocyte nuclear factor 3-beta (Homo sapiens), sequence (Q9Y261 whole entry, looked up): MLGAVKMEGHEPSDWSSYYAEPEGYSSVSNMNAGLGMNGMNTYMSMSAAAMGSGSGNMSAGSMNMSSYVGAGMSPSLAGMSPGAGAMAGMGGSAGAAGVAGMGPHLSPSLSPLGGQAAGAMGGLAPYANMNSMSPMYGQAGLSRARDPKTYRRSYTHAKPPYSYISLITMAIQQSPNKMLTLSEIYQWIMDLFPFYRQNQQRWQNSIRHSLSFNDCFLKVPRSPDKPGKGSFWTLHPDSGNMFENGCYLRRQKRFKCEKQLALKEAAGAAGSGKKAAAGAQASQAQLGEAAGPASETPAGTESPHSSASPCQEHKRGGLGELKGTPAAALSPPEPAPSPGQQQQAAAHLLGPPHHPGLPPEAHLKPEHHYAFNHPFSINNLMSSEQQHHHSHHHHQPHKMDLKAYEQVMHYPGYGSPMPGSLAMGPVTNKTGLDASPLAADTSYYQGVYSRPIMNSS
Heat shock factor protein 1 (Homo sapiens), sequence (Q00613 whole entry, looked up, the tested form may be a part): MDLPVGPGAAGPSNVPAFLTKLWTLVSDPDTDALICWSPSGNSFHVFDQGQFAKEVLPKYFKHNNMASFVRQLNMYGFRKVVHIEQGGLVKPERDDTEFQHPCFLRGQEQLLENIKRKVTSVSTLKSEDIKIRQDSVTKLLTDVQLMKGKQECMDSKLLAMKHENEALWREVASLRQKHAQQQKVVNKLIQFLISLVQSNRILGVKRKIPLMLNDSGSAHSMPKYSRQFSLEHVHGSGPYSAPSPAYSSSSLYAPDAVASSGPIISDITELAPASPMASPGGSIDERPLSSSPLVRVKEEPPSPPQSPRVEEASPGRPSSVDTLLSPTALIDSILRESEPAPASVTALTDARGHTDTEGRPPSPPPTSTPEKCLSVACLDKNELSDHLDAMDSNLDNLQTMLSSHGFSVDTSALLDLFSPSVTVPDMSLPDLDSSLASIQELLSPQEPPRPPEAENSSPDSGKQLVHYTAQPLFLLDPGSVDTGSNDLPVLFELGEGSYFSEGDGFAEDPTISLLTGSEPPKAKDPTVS
Hypoxia-inducible factor 1-alpha (Homo sapiens), sequence (Q16665 whole entry, looked up): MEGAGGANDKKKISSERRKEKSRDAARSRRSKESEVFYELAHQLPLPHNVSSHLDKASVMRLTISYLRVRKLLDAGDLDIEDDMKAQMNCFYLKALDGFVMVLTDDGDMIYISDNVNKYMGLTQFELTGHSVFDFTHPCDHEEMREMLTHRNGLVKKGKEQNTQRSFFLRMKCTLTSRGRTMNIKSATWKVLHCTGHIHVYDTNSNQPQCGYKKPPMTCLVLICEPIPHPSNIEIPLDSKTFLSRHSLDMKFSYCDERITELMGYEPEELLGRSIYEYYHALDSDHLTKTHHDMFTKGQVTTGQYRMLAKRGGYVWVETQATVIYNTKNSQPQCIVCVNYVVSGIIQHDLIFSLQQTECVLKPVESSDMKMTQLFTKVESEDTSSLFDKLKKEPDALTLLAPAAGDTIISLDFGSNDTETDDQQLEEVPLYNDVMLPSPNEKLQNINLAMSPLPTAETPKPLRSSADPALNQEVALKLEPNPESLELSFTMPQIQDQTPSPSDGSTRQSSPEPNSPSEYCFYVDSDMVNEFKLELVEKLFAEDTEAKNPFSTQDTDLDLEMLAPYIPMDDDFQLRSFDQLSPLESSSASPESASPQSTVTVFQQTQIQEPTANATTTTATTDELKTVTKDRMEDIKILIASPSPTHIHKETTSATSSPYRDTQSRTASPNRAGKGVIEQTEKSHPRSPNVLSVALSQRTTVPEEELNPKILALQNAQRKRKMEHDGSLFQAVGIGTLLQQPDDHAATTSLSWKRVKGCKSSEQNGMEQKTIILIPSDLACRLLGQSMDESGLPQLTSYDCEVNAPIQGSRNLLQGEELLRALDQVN
Bile acid receptor (Homo sapiens), sequence (Q96RI1 whole entry, looked up, the tested form may be a part): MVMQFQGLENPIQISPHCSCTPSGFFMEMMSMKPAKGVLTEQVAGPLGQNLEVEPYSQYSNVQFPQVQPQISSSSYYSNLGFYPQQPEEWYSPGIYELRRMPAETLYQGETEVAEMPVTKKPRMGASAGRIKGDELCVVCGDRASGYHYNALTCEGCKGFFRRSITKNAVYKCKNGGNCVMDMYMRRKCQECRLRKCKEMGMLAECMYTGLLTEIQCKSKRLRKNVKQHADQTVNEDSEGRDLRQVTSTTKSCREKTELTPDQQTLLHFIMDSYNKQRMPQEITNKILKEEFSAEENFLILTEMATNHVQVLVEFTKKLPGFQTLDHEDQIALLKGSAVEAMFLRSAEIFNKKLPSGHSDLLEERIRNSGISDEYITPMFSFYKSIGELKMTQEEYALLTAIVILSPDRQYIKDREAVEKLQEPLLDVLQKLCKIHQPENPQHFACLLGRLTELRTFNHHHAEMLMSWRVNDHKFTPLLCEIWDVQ

CCC(Cl)C(Cl)C(Cl)CC(Cl)C(Cl)C(C)Cl (stereo unspecified)
active: [1] 83.9 µM | [9] 10.5 µM | [17] 74 µM
not listed: [18] | [19]
inactive: all other assays above

C=CCCC(=O)/C=C/C1C(C)=CCCC1(C)C (stereo unspecified)
active: [1] 160 µM | [16] 152 µM | [17] 150 µM
not listed: [9] | [10] | [19]
inactive: all other assays above

C=CCOC(=O)CCCCCC
not listed: [9] | [19]
inactive: all other assays above

NCCNc1cccc2ccccc12
active: [1] 176 µM | [2] 141 µM | [14] 100 µM | [17] 156 µM
not listed: [9] | [19]
inactive: all other assays above

OCC(O)c1ccccc1 (stereo unspecified)
not listed: [9] | [10] | [18]
inactive: all other assays above

COC(=O)C=C(C)CCC=C(C)C
not listed: [9] | [10] | [18]
inactive: all other assays above

O=C(CS)OCCOC(=O)CS
active: [1] 58.7 µM | [11] 57.8 µM
not listed: [10] | [12] | [18] | [19]
inactive: all other assays above

Nc1c(Cl)cc(Cl)cc1[N+](=O)[O-]
active: [1] 92 µM
not listed: [6] | [9] | [10] | [12] | [16] | [18]
inactive: all other assays above

IC(I)I
not listed: [3] | [18] | [19]
inactive: all other assays above

C#CC(C)(O)CC(C)C (stereo unspecified)
not listed: [9] | [19]
inactive: all other assays above

Cc1ncc[nH]1
not listed: [18] | [19]
inactive: all other assays above

O=[N+]([O-])c1ccc(O)cc1C(F)(F)F
active: [11] 48 µM | [17] 61.1 µM
not listed: [15] | [19]
inactive: all other assays above

CCOC(=O)C(C#N)=C(c1ccccc1)c1ccccc1
active: [2] 20 µM | [9] 100 µM | [14] 19.8 µM | [16] 149 µM | [17] 86.9 µM | [18] 2.07 µM
not listed: [3] | [8] | [10] | [19]
inactive: all other assays above

CC=Cc1ccc(OC)c(OC)c1
not listed: [8] | [15] | [18] | [19]
inactive: all other assays above

O=C(c1ccccc1)C(O)c1ccccc1 (stereo unspecified)
not listed: [9] | [10] | [18] | [19]
inactive: all other assays above

C=Cc1ccncc1
active: [1] 46.1 µM | [2] 37.1 µM | [4] 57.3 µM | [7] 22.7 µM | [11] 55.9 µM | [15] 33.9 µM | [16] 75.8 µM | [17] 28.2 µM
not listed: [6] | [19]
inactive: all other assays above
